Screens as filed in PubChem BioAssay.
M1 ag: M1 muscarinic receptor agonism; CHO-M1 cells, Fluo-4 calcium fluorescence, agonist mode; stronger effect = higher value; B-score at 10 µM; 64,000 tested, 3% active;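 active = fluorescence rise, raw or as B-score row- and column-corrected plate score, outside the 99.7% band of its plate's samples, either direction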
Abs 340nm: compound absorbs light at 340 nm. fold change at 10 µM. 65,000 tested, under 10 active. compound absorbance at 340 nm, fold over control;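 active = at 10 µM dose, initial 340 nm absorbance at least 2 fold that of control wells; inactive = change under 2 fold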;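 also: initial absorbance extrapolated from kinetic A340 decline of NADH oxidation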
M1 antagonist: blocks the rat M1 muscarinic receptor response to acetylcholine; CHO-M1 cells, Fluo-4 calcium, ACh EC80 antagonist mode; stronger effect = lower value; B-score at 10 µM; 64,000 tested, 3.4% active;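 active = calcium fluorescence response, raw or row-and-column corrected B-score, differing from the plate sample mean either way at a set confidence level, mostly lower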
Target sequence (P08482 whole entry, looked up): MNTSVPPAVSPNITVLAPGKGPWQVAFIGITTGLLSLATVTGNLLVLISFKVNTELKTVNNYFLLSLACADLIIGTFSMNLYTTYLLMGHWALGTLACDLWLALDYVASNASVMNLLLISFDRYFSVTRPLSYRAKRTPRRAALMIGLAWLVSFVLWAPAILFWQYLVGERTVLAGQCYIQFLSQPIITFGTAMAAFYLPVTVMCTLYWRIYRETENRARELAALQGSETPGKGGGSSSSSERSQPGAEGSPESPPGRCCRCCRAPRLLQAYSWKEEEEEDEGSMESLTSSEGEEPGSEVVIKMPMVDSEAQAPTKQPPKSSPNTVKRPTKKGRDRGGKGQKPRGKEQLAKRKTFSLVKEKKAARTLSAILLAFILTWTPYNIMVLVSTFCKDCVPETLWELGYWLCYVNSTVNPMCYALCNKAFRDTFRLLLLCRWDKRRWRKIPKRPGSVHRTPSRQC
Autofluor 339: intrinsic fluorescence of library compounds, ex339/em460 – biochemical, MLSMR library, data from DPM-DC assay, artefact control, profiling panel; compound autofluorescence, ex339/em460 nm, NADH buffer; stronger effect = higher value; 1 = no-compound wells, NADH background; fluorescence fold increase at 10 µM; 65,000 tested, 5.5% active; AID 709;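 active = at 10 µM, mean starting fluorescence two-fold or more over control wells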;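 also: signal is the first read of a kinetic run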
BAP1 block: inhibitors of human BAP1 deubiquitinase. recombinant BAP1, Ub-AMC hydrolysis fluorescence kinetic; stronger effect = lower value. 72,000 tested, 0.48% active. calls only at 20 µM. AID 436. Q92560;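 active = activity remaining at or below 50% of control, provided the compound also passes the data quality filters; inactive = the rest, including low values that fail the filters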;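 also: 100% = DMSO wells rate and 0% = substrate alone blank rate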
WNV NS2B-NS3 inh: WNV NS2B-NS3 proteinase inhibition | 65,000 tested, 0.18% active | P06935 | z-score (no concentration beside the values) | AID 577 | WNV NS2B-NS3 protease, fluorogenic substrate Ex360/Em465; stronger effect = lower value; in the data active = z-score below about -3
M1 antag confirm: M1 muscarinic receptor (rat) antagonism, confirmed | shares compounds with M1 antagonist | calcium response (max-min fluorescence) at 10 µM | 1,700 tested, 43% active | CHO-M1 cells, Fluo-4 calcium, ACh EC80 antagonism; stronger effect = lower value;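 active = calcium response below the same-plate mean of wells given acetylcholine alone at its 80%-effect dose, minus 3 SD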;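 also: raw fluorescence intensity difference in arbitrary instrument units and not normalized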
mGluR4 antag: mGluR4 (human) activity, M1 antagonist secondary assay. shares compounds with M1 antagonist. CHO-mGluR4 calcium flux, Fluo-4 fluorescence, glutamate EC80; stronger effect = lower value. fluorescence response (max-min) at 10 µM. 1,700 tested, 0.9% active;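 active = fluorescence response below the plate's average for near-maximal glutamate wells, less 3 SD of those wells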;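 also: raw unnormalized fluorescence span taken in the window right after glutamate addition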
Numbers without * were called inactive; i = inactive; · = not tested or not shown. Compounds with a hit are over-represented: about 9.7% of the library has one in this group of screens.

SMILES	M1 ag	Abs 340nm	M1 antagonist	Autofluor 339	BAP1 block	WNV NS2B-NS3 inh	M1 antag confirm	mGluR4 antag
c1ccc2c(N3CCCCC3)nc(N3CCCC3)nc2c1	0.0045	1.08	-2.63*	1.65	i	0.79	493*	167
CCOC(=O)N1CCC(Nc2c(N3CCN(c4cc(Cl)ccc4C)CC3)c(=O)c2=O)CC1	-0.986	1	-0.602	1.05	i	0.17	·	·
COc1ccc2nc(NC(=O)c3ccccc3F)sc2c1	·	·	·	·	i	·	·	·
Nc1nc(N2CCCCC2)nc2ccccc12	-0.0687	1.06	-5.88*	3.89*	·	-0.21	286*	268
O=C(c1ccco1)N1CCN(CC(=O)N2CCCc3c2c(=O)oc2ccc(O)cc32)CC1	0.992	1.09	0.206	1.12	i	-0.23	·	·
CC(Cc1cccs1)NC(=O)Nc1ccccc1 (stereo not given)	0.128	1.03	-3.18*	0.87	i	-1.75	588	188
O=C(Nc1ccccc1F)c1cc2ccccc2oc1=O	·	·	·	·	i	·	·	·
CN1C(=O)c2c(sc3c2CCCC3)NC1c1ccccc1O (stereo not given)	-0.461	1.02	-2.68*	1.06	·	0.3	554	205
Cc1ccc(C2CC(C(F)(F)F)n3nc(C(N)=O)cc3N2)cc1 (stereo not given)	·	·	·	·	i	·	·	·
CC(C)CCNC(=O)C(c1ccco1)N(Cc1ccccc1)C(=O)c1snc(C(N)=O)c1N (stereo not given)	1.46	1.04	-1.29	1.93	i	-0.22	·	·
CSC1=NC(=C2N=C(SC)c3ccccc32)c2ccccc21	·	·	·	·	i	·	·	·
CCN(CC)c1ccc(C(=O)Nc2nc3ccc4nc(C)sc4c3s2)cc1	·	·	·	·	i	·	·	·
Cc1ccc2c(COC(=O)c3cnc(C)cn3)cc(=O)oc2c1	0.13	1.06	0.955	1.13	i	0.83	·	·
Cc1cc(OCC(=O)Nc2cc3nn(-c4ccccc4)nc3cc2C)ccc1Cl	·	·	·	·	i	·	·	·
Cc1ccc(C(=O)CN2CCC(NC(=O)C3CCCCC3)CC2)cc1	-1.09	1.02	0.0687	1.09	i	-0.18	·	·
Cc1cc(C(=O)CSc2nnc(NCc3ccccc3)s2)c(C)n1C	-0.381	1.06	-3.54*	1.1	i	1.79	488	249
COc1ccccc1Nc1nc(N)nc(CN2CCC(Cc3ccccc3)CC2)n1	-0.302	1	-2.4*	1.11	i	-0.91	452*	228
COc1ccc(NC(=O)c2cc3nc(-c4ccc(OC)c(OC)c4)cc(C(F)(F)F)n3n2)cc1OC	·	·	·	·	i	·	·	·
CC1CCCN(CCC(=O)c2ccc(Br)cc2)C1 (stereo not given)	-0.382	1.01	-4.54*	1.23	i	-1.25	500	215
Cc1ccc(S(=O)(=O)N(C(=O)NC(=O)Nc2cccc(C(F)(F)F)c2)c2ccccc2)cc1	·	·	·	·	i	·	·	·
Nn1c(-c2cccs2)nc2sc3c(c2c1=O)CCCC3	-0.657	1.05	-4.4*	1.5	·	1.75	672	202
COc1ccc(-n2ncc3c(N4CCC(C)CC4)ncnc32)cc1	0.000395	1	0.353	1.1	i	-0.47	·	·
COc1ccc(N2CCN(CCNC(=O)c3c(C)cc(=O)oc3C)CC2)cc1	-0.592	1.2	-4.62*	1.04	i	0.76	354*	227
COc1ccc(CN2CCN(C(=O)c3ccco3)CC2)cc1	-0.589	1.02	0.48	1.65	i	-0.14	·	·
O=C(CSc1nc2sc3c(c2c(=O)[nH]1)CCCC3)NCCCN1CCOCC1	·	·	·	·	i	·	·	·
SMILES	M1 ag	Abs 340nm	M1 antagonist	Autofluor 339	BAP1 block	WNV NS2B-NS3 inh	M1 antag confirm	mGluR4 antag
O=C(Nc1ccccc1)N(Cc1ccc2c(c1)OCO2)Cc1nc2ccccc2c(=O)[nH]1	0.526	0.99	-0.00293	1	i	0.78	·	·
C=CCn1c(NCc2ccc(N(C)C)cc2)nc2ccccc21	-0.972	1.02	-2.27*	0.99	·	-0.99	584	220
CCc1cc2c(=O)c(-c3cnn(-c4ccccc4)c3)coc2c(CN2CCOCC2)c1O	0.748	0.97	-4.19*	2.88*	i	0.2	528	193
CCOC(=O)N1CCN(C(=O)C2CCN(Cc3nc(-c4ccccc4C)oc3C)CC2)CC1	-0.723	1.02	-3.04*	1.08	i	-0.43	538	224
Cc1cc(/C=N/n2cnnc2)c(C)n1-c1ccc(OCc2ccc(F)cc2)cc1	0.405	1.06	-2.35*	1.14	i	-0.64	503*	247
O=C1CC(N2CCN(c3ccccc3Cl)CC2)C(=O)N1c1cccc(F)c1 (stereo not given)	0.543	1.01	-1.74*	1.12	i	1.66	650	229
C=CCOC(=O)Nc1ccc(Cl)cc1NC(=O)OCC=C	2.09	1.03	-3.79*	1.11	i	-0.12	674	272
O=C(c1ccccc1Cl)N1CCN(C2=NS(=O)(=O)c3ccccc32)CC1	·	·	·	·	i	·	·	·
COc1cc(C=Nc2ccccc2O)c([N+](=O)[O-])cc1OC	·	·	·	·	i	·	·	·
Cc1cc(C(C)(C)C)cc(C)c1CC1=NCCN1	-0.0122	0.98	-8.41*	0.99	i	0.2	412*	244
CCN(CC)CCOC(=O)c1c(C)oc2ccc(OC)cc12	-0.371	1.03	-14.3*	1.07	i	-1.08	98.4*	246
Cc1onc(-c2ccccc2Cl)c1C(=O)Nc1ccc(-c2nnc3n2CCCCC3)cc1	0.36	1.03	-2.29*	0.9	i	-1.38	408*	216
COc1ccc2nc(C)c3c(c2c1)OC(C)C3 (stereo not given)	-1.59	1.07	-0.0164	1.69	i	-1.25	·	·
CCCOc1ccc2oc(=O)c3c(c2c1)CCCN3C(=O)CN(C)Cc1ccccc1	-0.224	1.04	-6.53*	1.73	i	-1.23	386*	265
C=CCn1c(-c2ccc(OC)cc2)nc2ccccc21	0.189	0.98	-0.0316	1.05	i	0.28	·	·
S=C1NC(c2ccc(Br)cc2)=CC(c2ccccc2Cl)N1 (stereo not given)	·	·	·	·	i	·	·	·
O=C(CN1CCN(c2ccccn2)CC1)N1c2ccccc2Sc2ccc(C(F)(F)F)cc21	-0.304	1.02	-4*	1.06	i	0.87	450*	171
O=C1CC(N2CCC(c3nc4ccccc4s3)CC2)C(=O)N1 (stereo not given)	0.0484	1.03	-1.71*	1.1	i	0.15	664	183
Cc1ccc2oc(-c3cc(NC(=O)c4cccc([N+](=O)[O-])c4)ccc3Cl)nc2c1	·	·	·	·	i	·	·	·
NC(=O)c1cc(-c2cccnc2)no1	·	·	·	·	i	·	·	·
